Data on 38 molecules can be found in PubChem BioAssay (NCATS).

Records with an inconclusive call do not appear. Values without a mark were called inactive. The source made the active and inactive calls. Calls follow the shape of the dose curve; as a rule, active = well fitted curve in the direction sought with a large enough effect; inconclusive = small, poorly fitted or top-dose-only effect, or another doubt; inactive = no such curve, though single readings can be large; an effect the other way counts as inactive or inconclusive. Residues, ends and D or L forms follow the SMILES beside them. *: point of attachment. Cbz = O=C(OCc1ccccc1)*
Potency is read from the fitted curve at half-maximal effect.

The nature of one assay: High Content Imaging Cell-Based qHTS for Inhibitors of the mTORC1 Signaling Pathway in MEF Cells (AID 2667).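 As to activity change, negative = inhibition: Tsc2-/- p53-/- MEFs stably re-expressing wild-type Tsc2 exposed 24 h; plate controls were DMSO wells for no effect and rapamycin control wells for full effect.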 Particulars: series mostly up to 38.3 µM; activity change, negative = inhibition: at the top concentration. The method in brief:
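Tsc2-/-, p53-/- MEFs stably re-expressing WT Tsc2, grown in DMEM + 10% FBS, were treated with compounds for 24 hrs at 37 degree Celsius, fixed, and stained with Alexa-488 phospho-rpS6 Ser235/236 antibody plus Hoechst; results given as % positive cells.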
Regarding `N=C(N)c1ccc(OCCCCCOc2ccc(C(=N)N)cc2)cc1` (tested in a mixture with another compound), the Potency is 11.7 µM (active).

As to `CC(O)C(O)[C@H]1CNc2nc(N)[nH]c(=O)c2N1` (stereo partly specified), the “activity change, negative = inhibition” value was -100%.

Take `N#C/C(=C\c1ccc(O)c(O)c1)C(=O)NCCCNC(=O)/C(C#N)=C/c1ccc(O)c(O)c1`: the “activity change, negative = inhibition” value was -100%.

In the case of `Cc1nc2c(OCc3ccccc3)cccn2c1CC#N`, the “activity change, negative = inhibition” value was -100%.

Take `O=C(O)C1=CCCN(CCON=C(c2ccccc2)c2ccccc2)C1`: the “activity change, negative = inhibition” value was -100%.

On to `CC(=O)SC1CC2=CC(=O)CC[C@]2(C)C2CC[C@@]3(C)C(CC[C@@]34CCC(=O)O4)C12` (stereo partly specified), for which the “activity change, negative = inhibition” value is -100%.

As to `COc1ccc(CCn2nnnc2C2(c3ccc(C)cc3)CC2)cc1`, the “activity change, negative = inhibition” value is -100%.

`CC(C)[C@@H]1CC[C@@H](C)C[C@@H]1P(=O)(c1ccccc1)c1ccccc1`: the “activity change, negative = inhibition” value is -100%.

Turning to `CCCCOc1cc(CC2CNC(=O)N2)ccc1OC` (stereo unspecified), the “activity change, negative = inhibition” value is -100%.

In the case of `O=c1cc(O)cc(/C=C/c2ccc(O)c(O)c2)o1`, the “activity change, negative = inhibition” value was -100%.

Turning to `Nc1ncnc2c1ncn2C1CCCO1` (stereo unspecified), the “activity change, negative = inhibition” value is -100%.

As for `O=C(O)C1=CC(=C(c2ccc(O)c(C(=O)O)c2)c2ccc(O)c(C(=O)O)c2)C=CC1=O`, the “activity change, negative = inhibition” value is -100%.

Take `CCCn1c(=O)c(C)cn2nc(N)nc12`: the “activity change, negative = inhibition” value was -100%.

As for `C=CC1(C)CC(=O)C2(O)C(C)(O1)C(OC(C)=O)C(O)C1C(C)(C)CCC(O)C12C` (stereo unspecified), the “activity change, negative = inhibition” value was -100%.

For `O=c1[nH]c(=O)c2nc3ccccc3nc2[nH]1`, the “activity change, negative = inhibition” value was -100%.

`CC(C)C[C@H](NC(=O)C1OC1C(=O)O)C(=O)NCCCCN=C(N)N` (stereo partly specified): the “activity change, negative = inhibition” value is -100%.

`O=C(O)CCC/C=C\C[C@@H]1[C@@H](/C=C/[C@H](O)C2Cc3ccccc3C2)[C@@H](F)C[C@@H]1O`: the “activity change, negative = inhibition” value is -100%.

Consider `CC(C)[C@H](NC(=O)OCc1ccccc1)C(=O)N[C@H](C=O)Cc1ccccc1` (Cbz-Val-Phe-aldehyde), for which the “activity change, negative = inhibition” value is -100%.

Take `NC(=Nc1ccccc1)NC(=O)c1nc(Cl)c(N)nc1N`: the “activity change, negative = inhibition” value was -100%.

As to `N[C@H](C(=O)O)[C@H](Cc1ccccc1)C(=O)O`, the “activity change, negative = inhibition” value was -100%.

For `CC(=O)O[C@H]1Cc2ccccc2N(C(N)=O)c2ccccc21`, the “activity change, negative = inhibition” value was -100%.

As to `NC[C@@H]1O[C@H](c2ccccc2)Cc2c1ccc(O)c2O`, the “activity change, negative = inhibition” value was -100%.

On to `Cc1ccc2c(c1)C(N1CCN(C)CC1)=Nc1cccnc1N2`, for which the “activity change, negative = inhibition” value is -100%.

In the case of `NS(=O)(=O)c1cccc2c1c([N+](=O)[O-])cc1nc(O)c(O)nc12`, the “activity change, negative = inhibition” value is -100%.

In the case of `Nc1nc2c(nc(Br)n2C2OC3COP(=O)(O)O[C@@H]3C2O)c(=O)[nH]1` (stereo partly specified), the “activity change, negative = inhibition” value is -100%.

As for `NCC(O)C1CCCCCCC1` (stereo unspecified), the “activity change, negative = inhibition” value was -100%.

On to `CCN(c1nc(N)c(C(=O)N=C(N)N)nc1Cl)C(C)C`, for which the “activity change, negative = inhibition” value was -100%.

As for `O=c1ccc2c(OCCCCc3ccccc3)c3ccoc3cc2o1`, the “activity change, negative = inhibition” value is -100%.

With `CC(C)NC[C@H](O)COc1cccc2ccccc12`, the “activity change, negative = inhibition” value was -100%.

On to `Cc1nc(N=Nc2cc(S(=O)(=O)O)c3cc([N+](=O)[O-])cc(S(=O)(=O)O)c3c2)c(COP(=O)(O)O)c(C=O)c1O`, for which the “activity change, negative = inhibition” value was -100%.

As to `CN1CC(O)C(O)C(O)C1CO` (stereo unspecified), the “activity change, negative = inhibition” value is -100%.

With `CCCCCCCCCCCCCCSCC(=O)O`, the “activity change, negative = inhibition” value was -100%.

Regarding `CCCCCCC/C=C\CCCCCCCCC(=O)O`, the “activity change, negative = inhibition” value is -100%.

Regarding `Cc1ccc([N+](=O)[O-])cc1S(=O)(=O)N(C)C`, the “activity change, negative = inhibition” value was -100%.

For the molecule `C=C1C[C@@]23CC[C@H]4[C@@](C)(CCC[C@@]4(C)C(=O)O)[C@@H]2CC[C@]1(O)C3`, the “activity change, negative = inhibition” value is -100%.

Take `O=C(O)c1ccccc1Nc1cccc(OCc2ccc3ccccc3n2)c1`: the “activity change, negative = inhibition” value was -100%.

`CCCCCCC(=O)OC1CC(C)(C)NC(C)(C)C1`: the “activity change, negative = inhibition” value is -100%.

For `O=C(O)/C(=C/c1c(C(=O)O)[nH]c2cc(Cl)cc(Cl)c12)c1ccccc1`, the “activity change, negative = inhibition” value was -100%.

The next assay is described as follows: Cytometry Cell-Based qHTS for Inhibitors of the mTORC1 Signaling Pathway in MEF cells (AID 2668).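 As to activity change, negative = inhibition: Tsc2-/- p53-/- mouse embryonic fibroblasts stably re-expressing wild-type Tsc2; percent cells positive for phospho-rpS6 Ser235/236 relative to propidium iodide stain; plate controls were DMSO wells for no effect and 7.5 nM rapamycin control wells for full effect.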 Particulars: mTORC1 pathway readout; series mostly up to 38.3 µM; activity change, negative = inhibition: at the top concentration. The method in brief:
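Pathway inhibition in WT Tsc2-rescued Tsc2-/-, p53-/- MEFs is measured as the Alexa-488 phospho-rpS6 to propidium iodide intensity ratio after 24 hrs of compound at 37 degree Celsius. PI-stained cell number gives viability.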
(In general: Quantitative high-throughput screening tests each substance at several concentrations.)
Consider `N=C(N)c1ccc(OCCCCCOc2ccc(C(=N)N)cc2)cc1` (tested in a mixture with another compound), for which the Potency is 10.4 µM (active).

As to `CC(O)C(O)[C@H]1CNc2nc(N)[nH]c(=O)c2N1` (stereo partly specified), the “activity change, negative = inhibition” value is 4.72%.

In the case of `N#C/C(=C\c1ccc(O)c(O)c1)C(=O)NCCCNC(=O)/C(C#N)=C/c1ccc(O)c(O)c1`, the “activity change, negative = inhibition” value is -4.24%.

Regarding `Cc1nc2c(OCc3ccccc3)cccn2c1CC#N`, the “activity change, negative = inhibition” value is 1.6%.

Consider `O=C(O)C1=CCCN(CCON=C(c2ccccc2)c2ccccc2)C1`, for which the “activity change, negative = inhibition” value was -2.97%.

With `CC(=O)SC1CC2=CC(=O)CC[C@]2(C)C2CC[C@@]3(C)C(CC[C@@]34CCC(=O)O4)C12` (stereo partly specified), the “activity change, negative = inhibition” value was 20.1%.

As for `COc1ccc(CCn2nnnc2C2(c3ccc(C)cc3)CC2)cc1`, the “activity change, negative = inhibition” value is -3.02%.

For `CC(C)[C@@H]1CC[C@@H](C)C[C@@H]1P(=O)(c1ccccc1)c1ccccc1`, the “activity change, negative = inhibition” value is -2.42%.

With `CCCCOc1cc(CC2CNC(=O)N2)ccc1OC` (stereo unspecified), the “activity change, negative = inhibition” value was -1.19%.

Take `O=c1cc(O)cc(/C=C/c2ccc(O)c(O)c2)o1`: the “activity change, negative = inhibition” value is -2.53%.

For the molecule `Nc1ncnc2c1ncn2C1CCCO1` (stereo unspecified), the “activity change, negative = inhibition” value is 3.3%.

In the case of `O=C(O)C1=CC(=C(c2ccc(O)c(C(=O)O)c2)c2ccc(O)c(C(=O)O)c2)C=CC1=O`, the “activity change, negative = inhibition” value is 1.99%.

With `CCCn1c(=O)c(C)cn2nc(N)nc12`, the “activity change, negative = inhibition” value is 6.86%.

In the case of `C=CC1(C)CC(=O)C2(O)C(C)(O1)C(OC(C)=O)C(O)C1C(C)(C)CCC(O)C12C` (stereo unspecified), the “activity change, negative = inhibition” value is 9.4%.

For `O=c1[nH]c(=O)c2nc3ccccc3nc2[nH]1`, the “activity change, negative = inhibition” value is -5.01%.

`CC(C)C[C@H](NC(=O)C1OC1C(=O)O)C(=O)NCCCCN=C(N)N` (stereo partly specified): the “activity change, negative = inhibition” value was 11.4%.

`O=C(O)CCC/C=C\C[C@@H]1[C@@H](/C=C/[C@H](O)C2Cc3ccccc3C2)[C@@H](F)C[C@@H]1O`: the “activity change, negative = inhibition” value is 5.06%.

Take `CC(C)[C@H](NC(=O)OCc1ccccc1)C(=O)N[C@H](C=O)Cc1ccccc1` (Cbz-Val-Phe-aldehyde): the “activity change, negative = inhibition” value was 6.23%.

Regarding `NC(=Nc1ccccc1)NC(=O)c1nc(Cl)c(N)nc1N`, the “activity change, negative = inhibition” value was -10.8%.

Consider `N[C@H](C(=O)O)[C@H](Cc1ccccc1)C(=O)O`, for which the “activity change, negative = inhibition” value was 5.08%.

`CC(=O)O[C@H]1Cc2ccccc2N(C(N)=O)c2ccccc21`: the “activity change, negative = inhibition” value is -0.397%.

With `NC[C@@H]1O[C@H](c2ccccc2)Cc2c1ccc(O)c2O`, the “activity change, negative = inhibition” value is 6.33%.

As for `Cc1ccc2c(c1)C(N1CCN(C)CC1)=Nc1cccnc1N2`, the “activity change, negative = inhibition” value is -22%.

For the molecule `NS(=O)(=O)c1cccc2c1c([N+](=O)[O-])cc1nc(O)c(O)nc12`, the “activity change, negative = inhibition” value was -2.31%.

Turning to `Nc1nc2c(nc(Br)n2C2OC3COP(=O)(O)O[C@@H]3C2O)c(=O)[nH]1` (stereo partly specified), the “activity change, negative = inhibition” value is 8.28%.

For `NCC(O)C1CCCCCCC1` (stereo unspecified), the “activity change, negative = inhibition” value is -0.908%.

For `CCN(c1nc(N)c(C(=O)N=C(N)N)nc1Cl)C(C)C`, the “activity change, negative = inhibition” value was -7.21%.

For `O=c1ccc2c(OCCCCc3ccccc3)c3ccoc3cc2o1`, the “activity change, negative = inhibition” value was 17.9%.

Consider `CC(C)NC[C@H](O)COc1cccc2ccccc12`, for which the “activity change, negative = inhibition” value is 3.96%.

As to `Cc1nc(N=Nc2cc(S(=O)(=O)O)c3cc([N+](=O)[O-])cc(S(=O)(=O)O)c3c2)c(COP(=O)(O)O)c(C=O)c1O`, the “activity change, negative = inhibition” value was 9.88%.

Turning to `CN1CC(O)C(O)C(O)C1CO` (stereo unspecified), the “activity change, negative = inhibition” value is 3.25%.

For `CCCCCCCCCCCCCCSCC(=O)O`, the “activity change, negative = inhibition” value was 8.63%.

On to `CCCCCCC/C=C\CCCCCCCCC(=O)O`, for which the “activity change, negative = inhibition” value is -0.995%.

As to `Cc1ccc([N+](=O)[O-])cc1S(=O)(=O)N(C)C`, the “activity change, negative = inhibition” value was 6.83%.

Regarding `C=C1C[C@@]23CC[C@H]4[C@@](C)(CCC[C@@]4(C)C(=O)O)[C@@H]2CC[C@]1(O)C3`, the “activity change, negative = inhibition” value is -5.19%.

`O=C(O)c1ccccc1Nc1cccc(OCc2ccc3ccccc3n2)c1`: the “activity change, negative = inhibition” value is -3.31%.

Take `CCCCCCC(=O)OC1CC(C)(C)NC(C)(C)C1`: the “activity change, negative = inhibition” value is -17.2%.

As to `O=C(O)/C(=C/c1c(C(=O)O)[nH]c2cc(Cl)cc(Cl)c12)c1ccccc1`, the “activity change, negative = inhibition” value was -18.5%.
